# Compound activity deposited in PubChem BioAssay by National Center for Advancing Translational Sciences (NCATS).
# aSyn yeast rescue = rescues yeast growth from alpha-synuclein toxicity | S. cerevisiae alpha-synuclein toxicity rescue, BacTiter-Glo growth, 24 h | 94,000 tested, 0.02% active | Potency, µM (doses to about 46.1 µM), hits mostly activators; active = well fitted activation curve with a large enough effect; also: 0% is about no effect
#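 Growth restoration measured by BacTiter-Glo luminescence after 24 hr at 30 deg C; alpha-synuclein yeast, raffinose-pregrown to mid-log, were added at OD600=0.02 in galactose medium onto pinned compounds.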
# * = called active by the depositor; i = inactive. Only a selection was taken, and hits are over-represented in it overall. Potency is read from the fitted curve at half-maximal effect.
SMILES,aSyn yeast rescue
COc1cccc(N2CCN(C(=O)C3CCN(S(=O)(=O)c4c(C)noc4C)CC3)CC2)c1,i
O=S(=O)(Nc1cccc(-c2ccc(N3CCOCC3)nn2)c1)c1ccccc1C(F)(F)F,i
N#Cc1ccc(C(=O)N2CCC3CC2c2cc(N4CCCCC4)ccc23)cc1 (stereo unspecified),i
O=C(NC1CCCCC1)c1ccc(Cn2c(SCc3cccc(F)c3)nc3cccnc32)cc1,i
Cc1noc(Cn2c(=O)c3ccccc3n(CC(=O)Nc3cccc(Cl)c3C)c2=O)n1,i
Cc1ccc(C2c3[nH]c4ccccc4c3CCN2C(=O)CSCc2ccc(F)cc2)cc1 (stereo unspecified),16µM*
O=S(=O)(Nc1cccc(-c2ccc(N3CCOCC3)nn2)c1)c1ccc(F)c(C(F)(F)F)c1,i
O=C(c1ccccc1Br)N(Cc1ccco1)Cc1ccco1,i
Cc1cc(NC(=O)n2ncc3c(C)cccc32)ccc1Br,i
COc1ccc(NC(=O)CCCc2nnc3n(CCC(C)C)c(=O)c4sccc4n23)cc1Cl,i
CCC(CC)c1nn2c(=O)cc(COc3ccc(NC(=O)c4ccccc4Cl)cc3)nc2s1,i
Cc1cc(C)cc(C(=O)Nc2c(C(=O)Nc3ccccc3F)oc3ccccc23)c1,i
Cc1cccc(NC(=O)CSc2nnc3[nH]c(=O)cc(-c4ccccc4)n23)c1C,i
COC(=O)c1scc(-c2ccccc2)c1S(=O)(=O)Nc1cccc(C)c1C,i
O=C1C(c2ccc(F)cc2)N(CCc2ccc(Cl)cc2)C(=O)CN1C1CCCCCC1 (stereo unspecified),i
CCOC(=O)CNC(=O)Nc1cc(C(=O)NCc2ccc(C(C)C)cc2)ccc1N1CCCC1,i
Cc1cc(C)c2c(NC(=O)c3ccccc3)c(C(=O)Nc3ccc(F)cc3)sc2n1,i
CCOC(=O)c1c(S(=O)(=O)NCC(=O)Nc2ccc(C(C)=O)cc2)c(C)n(C)c1C,i
CCOc1ccc(NC(=O)CCn2c(=O)c3cccn3c3cccnc32)cc1,i
COc1cc(NC(=O)CSc2nc3nc(C)c(Cc4ccc(C)cc4)c(C)n3n2)cc(OC)c1,i
CCCCOc1ccc(C2C(=O)N(C3CCCCC3)CC(=O)N2CCCC)cc1 (stereo unspecified),i
CSc1ccc(C2c3[nH]c4ccccc4c3CCN2C(=O)CCc2ccccc2)cc1 (stereo unspecified),i
COc1cc(NC(=O)CC2C(=O)OCCN2Cc2ccccc2)cc(OC)c1 (stereo unspecified),i
COc1ccccc1CNC(=O)c1cnc(N(C)C)nc1,i
CCCOc1ccc(NC(=O)C(=O)NCCCN2CCOCC2)cc1,i
SMILES,aSyn yeast rescue
CCc1ccc2c(c1)NC(c1ccc(C)cc1)=NC(c1cccs1)=N2,i
Cc1ccc(Cl)c2sc(N3CCN(C(=O)C4CC4)CC3)nc12,i
Cc1ccc(CNC(=O)CSCc2nc(-c3ccc(Cl)cc3)oc2C)cc1,i
O=c1cc2nc(-c3ccccc3F)nc(SCc3ccc(Br)cc3)n2[nH]1,i
O=C(/C=C\c1ccc2c(c1)OCO2)NC1CC(=O)N(c2cccc(F)c2)C1 (stereo unspecified),i
O=C1CCCc2[nH]c(=O)c(-c3nc(-c4cccc([N+](=O)[O-])c4)cs3)cc21,i
Cc1cccc(N2CCn3c2nc2c3c(=O)n(C/C=C/c3ccccc3)c(=O)n2C)c1,i
COc1cccc(CNS(=O)(=O)c2c(C)nc3scc(C)n3c2=O)c1,i
Cc1ccc2ccc3cc(C(=O)Nc4ccc(C)c(F)c4)nc3c2[nH]1,i
COc1c(C)cccc1C(=O)Nc1ccc(-c2nc3ccccc3s2)c(Cl)c1,i
O=S(=O)(/C(=C/c1ccc(C(F)(F)F)cc1)c1nc2ccccc2[nH]1)c1ccccc1,i
Cc1ccc(S(=O)(=O)c2nc(-c3ccc(F)cc3)oc2SCC(=O)c2ccccc2)cc1,i
O=C(CCC1CCCC1)N1CCc2c([nH]c3ccccc23)C1c1ccc(F)cc1 (stereo unspecified),i
CCOC(=O)Cn1c(=O)n(CC2CCCO2)c2nc(-c3ccccc3OC)nc(C(N)=O)c21 (stereo unspecified),i
CCN(CC)c1ccc(NC(=O)Cn2nc(C)n3cccc3c2=O)c(C)c1,i
COc1ccc(S(=O)(=O)N(Cc2nc(-c3ccccc3)no2)C2CCCCC2)cc1,i
CCCCNC(=O)Cn1ncc2c(C)n(Cc3cccc(Cl)c3)c(C)c2c1=O,i
O=C(CCSCc1ccccc1Cl)NCc1ccc(F)cc1Cl,i
Cc1nc2scc(C)n2c(=O)c1S(=O)(=O)Nc1cccc(C(F)(F)F)c1,11µM*
CN(C)c1ccc(CNC(=O)c2cccc(NC(=O)N3CCSc4ncccc43)c2)cc1,i
CCc1cccc(C)c1NC(=O)c1cc(S(=O)(=O)N(C)Cc2ccccc2)ccc1F,i
Cc1ccc(NC(=O)c2c(C)nn(-c3ccccc3)c2-n2cccc2)c(Cl)c1,i
Cc1nc2scc(C)n2c(=O)c1S(=O)(=O)Nc1cccc(O)c1,i
CCC(=O)Nc1cc(C)c(O)c(-c2nc3ncccc3o2)c1,i
